This is an account of results in PubChem BioAssay (EPA / NIEHS).

Read-out in test [1]: Matrix Metallopeptidase 9 (MMP9), MMP9 (gene 4318)
Put plainly: BSK_KF3CT_MMP9: BioMAP Diversity Plus: KF3CT Assay for Matrix Metallopeptidase 9 (MMP9) Biomarker Activity (AID 2283074).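 For AC50: MMP9 protein level quantified by ELISA in the co-culture.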 The settings on record: primary human keratinocytes with fibroblasts; actives raise or lower the signal. An outline of the steps: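 ELISA read-out of MMP-9 at 24 h post-dosing in a co-culture of human skin keratinocytes and foreskin fibroblasts. Gain or loss of signal was fitted in both directions against DMSO.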

Read-out in test [2]: urokinase plasminogen activator (uPA), PLAU (gene 5328)
The test is described as follows: BSK_KF3CT_uPA: BioMAP Diversity Plus: KF3CT Assay for urokinase plasminogen activator (uPA) Biomarker Activity (AID 2283075). The conditions noted are these: primary human keratinocytes with fibroblasts; actives raise or lower the signal. An outline of the steps:
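Skin co-culture (keratinocytes + foreskin fibroblasts), human primary; 24 h post-dose; uPA by ELISA; gain/loss fit vs DMSO baseline.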

Read-out in test [3]: CD40, CD40 (gene 958)
The test is described as follows: BSK_LPS_CD40: BioMAP Diversity Plus: LPS Assay for CD40 Biomarker Activity (AID 2283076). The settings on record: primary human HUVEC with PBMC; actives raise or lower the signal. An outline of the steps:
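HUVEC plus PBMC co-culture stimulated with LPS; CD40 quantified by ELISA 24 h after compound dosing. Fitting was bidirectional relative to DMSO. SRB staining of parallel cultures flagged overt cytotoxicity.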

Read-out in test [4]: E-selectin (Homo sapiens) (UniProt P16581)
Put plainly: BSK_LPS_Eselectin: BioMAP Diversity Plus: LPS Assay for Eselectin Biomarker Activity (AID 2283077). The settings on record: primary human HUVEC with PBMC; actives raise or lower the signal. An outline of the steps: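 Human umbilical vein endothelial cells co-cultured with PBMC under LPS stimulation; cell-surface E-selectin measured by ELISA 24 h after dosing. Change in either direction versus DMSO, with SRB total-protein staining in parallel cultures for cytotoxicity.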

Read-out in test [5]: Interleukin-8 (IL8), CXCL8 (gene 3576)
Put plainly: BSK_LPS_IL8: BioMAP Diversity Plus: LPS Assay for Interleukin-8 (IL8) Biomarker Activity (AID 2283078). The conditions noted are these: primary human HUVEC with PBMC; actives raise or lower the signal. In a few lines: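 Human umbilical vein endothelial cells co-cultured with PBMC, LPS-stimulated, exposed to compound for 24 h. IL-8 quantified by ELISA; fitted in both directions against DMSO, with SRB total-protein staining of parallel cultures for cytotoxicity.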

Test [6] in a line: BSK_LPS_SRB: Viability Assessment in the BioMAP Diversity Plus: LPS Assay (AID 2283079).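 Note: total protein by sulforhodamine B absorbance as a cytotoxicity measure; measured one day after compound addition.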 The conditions noted are these: primary human HUVEC with PBMC. In a few lines: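 Co-culture of human umbilical vein endothelial cells and PBMC, read 24 h after dosing. Total protein by 0.1% SRB staining after 10% TCA fixation, absorbance at 560 nm; bidirectional fit against DMSO.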
Read-out in test [7]: Interleukin-1 alpha (IL1a), IL1A (gene 3552)
The test is described as follows: BSK_LPS_IL1a: BioMAP Diversity Plus: LPS Assay for Interleukin-1 alpha (IL1a) Biomarker Activity (AID 2283080). The settings on record: primary human HUVEC with PBMC; actives raise or lower the signal. An outline of the steps: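 Human umbilical vein endothelial cells co-cultured with PBMC and stimulated with LPS; IL-1a measured by ELISA 24 h after dosing. Bidirectional fitting against DMSO; cytotoxicity checked by SRB staining in parallel cultures.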

Read-out in test [8]: Monocyte Chemoattractant Protein-1 (MCP1), CCL2 (gene 6347)
Put plainly: BSK_LPS_MCP1: BioMAP Diversity Plus: LPS Assay for Monocyte Chemoattractant Protein-1 (MCP1) Biomarker Activity (AID 2283081). The settings on record: primary human HUVEC with PBMC; actives raise or lower the signal. In a few lines: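 Human umbilical vein endothelial cells co-cultured with PBMC, LPS-stimulated; secreted MCP-1 measured by ELISA 24 h after compound addition. Bidirectional curve fitting against DMSO baseline; SRB total-protein staining in parallel cultures for cytotoxicity.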

The nature of test [9]: BSK_LPS_PGE2: BioMAP Diversity Plus: LPS Assay for Prostaglandin E2 (PGE2) Biomarker Activity (AID 2283082). The conditions noted are these: primary human HUVEC with PBMC; actives raise or lower the signal. An outline of the steps:
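PGE2 release measured by ELISA in an LPS-activated co-culture of human umbilical vein endothelial cells and peripheral blood mononuclear cells, read at 24 h post-dosing. DMSO served as baseline for bidirectional curve fitting.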

Read-out in test [10]: Macrophage colony-stimulating factor (MCSF), CSF1 (gene 1435)
The test is described as follows: BSK_LPS_MCSF: BioMAP Diversity Plus: LPS Assay for Macrophage colony-stimulating factor (MCSF) Biomarker Activity (AID 2283083). The settings on record: primary human HUVEC with PBMC; actives raise or lower the signal. In a few lines: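 HUVEC–PBMC co-culture, M-CSF measured by ELISA 24 h after chemical dosing. Fitted in both directions relative to DMSO as negative control; overt cytotoxicity assessed by SRB total-protein staining in parallel cultures.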

Read-out in test [11]: Tissue Factor, F3 (gene 2152)
Put plainly: BSK_LPS_TissueFactor: BioMAP Diversity Plus: LPS Assay for Tissue Factor Biomarker Activity (AID 2283084). The settings on record: primary human HUVEC with PBMC; actives raise or lower the signal. In a few lines:
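Human umbilical vein endothelial cells co-cultured with PBMC were dosed with compound. Cell-surface CD142 was measured by ELISA 24 h later. Activity was fitted bidirectionally against DMSO, with SRB total-protein staining in parallel cultures for cytotoxicity.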

Read-out in test [12]: Tumor necrosis factor (Homo sapiens) (UniProt P01375)
Put plainly: BSK_LPS_TNFa: BioMAP Diversity Plus: LPS Assay for Tumour Necrosis Factor alpha (TNFa) Biomarker Activity (AID 2283085). The conditions noted are these: primary human HUVEC with PBMC; actives raise or lower the signal. In a few lines: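 TNFa was quantified by ELISA in LPS-activated co-cultures of human endothelial cells and PBMC, 24 h post-dosing. Both increases and decreases versus DMSO were fitted.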

Read-out in test [13]: Vascular cell adhesion molecule 1 (VCAM1), VCAM1 (gene 7412)
The test is described as follows: BSK_LPS_VCAM1: BioMAP Diversity Plus: LPS Assay for Vascular cell adhesion molecule 1 (VCAM1) Biomarker Activity (AID 2283086). The settings on record: primary human HUVEC with PBMC; actives raise or lower the signal. In a few lines: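 VCAM-1 quantified by ELISA in an LPS-activated co-culture of human endothelial cells and peripheral blood mononuclear cells, read 24 h post-treatment. Fitted in both directions versus DMSO; parallel SRB staining flags overt cytotoxicity.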

Read-out in another test: CD38, CD38 (gene 952)
The test is described as follows: BSK_SAg_CD38: BioMAP Diversity Plus: SAg Assay for CD38 Biomarker Activity (AID 2283087). The settings on record: primary human HUVEC with PBMC; actives raise or lower the signal. An outline of the steps: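 CD38 quantified by ELISA (fluorescence) in a superantigen-activated endothelial cell–PBMC co-culture at 24 h post-dose. Activity fitted in both directions relative to DMSO; parallel SRB and Alamar Blue cytotoxicity read-outs.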

Read-out in test [14]: CD40, CD40 (gene 958)
Put plainly: BSK_SAg_CD40: BioMAP Diversity Plus: SAg Assay for CD40 Biomarker Activity (AID 2283088). The settings on record: primary human HUVEC with PBMC; actives raise or lower the signal. In a few lines: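 HUVEC plus PBMC co-culture, superantigen-activated, with CD40 read by ELISA 24 h after dosing. Curves fitted in both directions against DMSO. Overt cytotoxicity checked by parallel SRB total-protein staining.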

Read-out in a further test: CD69, CD69 (gene 969)
Put plainly: BSK_SAg_CD69: BioMAP Diversity Plus: SAg Assay for CD69 Biomarker Activity (AID 2283089).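 For AC50: cell surface CD69 protein quantified by ELISA with fluorescence detection.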 The conditions noted are these: primary human HUVEC with PBMC; actives raise or lower the signal. An outline of the steps:
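Values derive from bidirectional fitting relative to DMSO vehicle. Cells: umbilical vein endothelium plus peripheral blood mononuclear cells, treated 24 h before fluorescent ELISA for CD69.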

Read-out in test [15]: Monocyte Chemoattractant Protein-1 (MCP1), CCL2 (gene 6347)
Put plainly: BSK_SAg_MCP1: BioMAP Diversity Plus: SAg Assay for Monocyte Chemoattractant Protein-1 (MCP1) Biomarker Activity (AID 2283090). The conditions noted are these: primary human HUVEC with PBMC; actives raise or lower the signal. An outline of the steps:
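Values derive from bidirectional fitting of ELISA-measured MCP1 against DMSO controls. Readings were taken 24 h after dosing human vascular endothelial cells co-cultured with peripheral blood mononuclear cells under superantigen stimulation.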

Read-out in test [16]: E-selectin (Homo sapiens) (UniProt P16581)
The test is described as follows: BSK_SAg_Eselectin: BioMAP Diversity Plus: SAg Assay for Eselectin Biomarker Activity (AID 2283091). The conditions noted are these: primary human HUVEC with PBMC; actives raise or lower the signal. In a few lines:
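Human umbilical vein endothelial cells co-cultured with peripheral blood mononuclear cells, SAg system. E-selectin is measured by ELISA 24 h after dosing and fitted bidirectionally against DMSO. Cytotoxicity is checked by SRB staining of parallel cultures.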

Read-out in test [17]: Monokine induced gamma interferon (MIG), CXCL9 (gene 4283)
The test is described as follows: BSK_SAg_MIG: BioMAP Diversity Plus: SAg Assay for Monokine induced gamma interferon (MIG) Biomarker Activity (AID 2283092). The settings on record: primary human HUVEC with PBMC; actives raise or lower the signal. In a few lines: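 Values reflect bidirectional fitting of ELISA-measured MIG against DMSO vehicle, taken 24 h after dosing of a co-culture of human umbilical vein endothelial cells and peripheral blood mononuclear cells.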

Test [18] is described as follows: BSK_SAg_PBMCCytotoxicity: PBMC Cytotoxicity Assessment in the BioMAP Diversity Plus: SAg Assay (AID 2283093).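 Note: fitted both ways against DMSO so a hit may be loss or gain of signal.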 The settings on record: primary human HUVEC with PBMC. An outline of the steps: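 PBMC viability by Alamar Blue reduction, fluorescence read at 546/580 nm after 6 h dye exposure. Cells were dosed 1 h before SEB plus TSST-1 activation (20 ng/mL final each), then held 90 h; endothelial/PBMC human co-culture.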

SMILES strings stand for the structures. Where a structure was tested more than once in an assay, its records may differ in their call. Calls of active or inactive are those of the source. Rule for the calls: active = hit-call score of the fitted dose curve at least 0.9, where 1 is the maximum; inactive = score below 0.9.

Chain of Tumor necrosis factor (Homo sapiens) (P01375 whole entry, looked up): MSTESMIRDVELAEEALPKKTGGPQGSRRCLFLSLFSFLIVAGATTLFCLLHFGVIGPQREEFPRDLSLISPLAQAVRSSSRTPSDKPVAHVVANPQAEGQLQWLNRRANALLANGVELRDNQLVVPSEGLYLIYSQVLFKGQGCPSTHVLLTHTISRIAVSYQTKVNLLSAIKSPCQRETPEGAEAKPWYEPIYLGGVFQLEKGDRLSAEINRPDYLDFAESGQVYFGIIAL
Chain of E-selectin (Homo sapiens) (P16581 whole entry, looked up): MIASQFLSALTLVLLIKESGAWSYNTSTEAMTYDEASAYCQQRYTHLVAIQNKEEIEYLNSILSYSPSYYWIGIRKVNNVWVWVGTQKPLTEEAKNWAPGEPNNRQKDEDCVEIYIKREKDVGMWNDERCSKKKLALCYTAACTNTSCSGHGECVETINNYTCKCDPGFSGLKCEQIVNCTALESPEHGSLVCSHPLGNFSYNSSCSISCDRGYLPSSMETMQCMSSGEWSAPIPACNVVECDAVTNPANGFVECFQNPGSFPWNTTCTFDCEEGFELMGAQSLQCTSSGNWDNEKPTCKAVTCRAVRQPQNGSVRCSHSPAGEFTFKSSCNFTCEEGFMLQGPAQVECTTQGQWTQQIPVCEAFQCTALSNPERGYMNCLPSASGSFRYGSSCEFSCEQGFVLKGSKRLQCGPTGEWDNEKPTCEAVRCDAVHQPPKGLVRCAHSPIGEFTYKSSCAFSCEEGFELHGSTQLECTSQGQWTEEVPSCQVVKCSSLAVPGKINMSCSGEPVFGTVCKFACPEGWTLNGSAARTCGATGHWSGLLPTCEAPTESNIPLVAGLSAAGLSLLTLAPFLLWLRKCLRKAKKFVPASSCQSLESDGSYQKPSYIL

Consider `CCOP(=S)(OCC)SCCS(=O)(=O)CC`, for which the outcome was “inactive” in [1]; “inactive” in test [2]; “inactive” with CD40, CD40 (gene 958) [3]; “inactive” in [4]; “inactive” in test [5]; “inactive” in [6]. The outcome in [7], in [8], in test [9], in [10], in [11] and in [12] was inactive. The outcome in [13] is “inactive”; with CD38, CD38 (gene 952), “inactive”; with CD40, CD40 (gene 958) [14], “inactive”; in the test with CD69, CD69 (gene 969), “inactive”; in test [15], “inactive”; in [16] it was “inactive”. The outcome in test [17] and in test [18] was inactive.
Broadly, the AC50 is the concentration giving half of the maximal activity seen. For `CC(=O)OC(c1ccccc1)C(Cl)(Cl)Cl` (stereo unspecified), the outcome is “inactive” in test [1]; “inactive” in test [2]; “inactive” with CD40, CD40 (gene 958) [3]; “inactive” in test [4]; “inactive” in test [5]; “inactive” in test [6]. Besides, the result in test [8], in test [9], in [10], in [11], in test [12] and in [13] was inactive. Besides, the outcome in the test with CD38, CD38 (gene 952) is “inactive”; with CD40, CD40 (gene 958) [14], “inactive”; with CD69, CD69 (gene 969), “inactive”; in test [15], “inactive”; in [16], “inactive”; in test [17] it was “inactive”. In test [18], the outcome was inactive. Besides, the AC50 with CD69, CD69 (gene 969) was 14.2 µM (active); in test [16], 20 µM (active).
With `Nc1ccc(-c2ccc(N)c(Cl)c2)cc1Cl`, the AC50 in test [1] is 4.21 µM (active); in test [6], 7.78 µM (active); in test [13] it was 1.85 µM (active). Besides, the outcome in [2] is “inactive”; with CD40, CD40 (gene 958) [3], “inactive”; in test [4], “inactive”; in test [5], “inactive”; in test [7], “inactive”; in test [8], “inactive”. The outcome in test [9] is “inactive”; in test [10], “inactive”; in [11], “inactive”; in test [12], “inactive”; with CD38, CD38 (gene 952), “inactive”; with CD40, CD40 (gene 958) [14] it was “inactive”. For the same molecule, the outcome in the test with CD69, CD69 (gene 969) is “inactive”; in test [15], “inactive”; in test [16], “inactive”; in test [17], “inactive”; in test [18], “inactive”.
